In the library only some 0.71% were active in any assay of this set; here they are far more common.
hiPSC survival: enhancers of human iPSC single-cell survival. hiPSC single-cell survival, ATPlite luminescence; 100% = ROCK inhibitor wells, 0% = DMSO. survival enhancement, % at 20 µM. 360,000 compounds, 0.044% hits; in the data active = survival enhancement above about 18%;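 note: cells exposed to compounds for 16 hours before the ATP read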
H9c2 TAG inh: reduces triacylglycerol accumulation in H9c2 cells. Nile Red lipid (TAG) fluorescence; cells loaded with 200 µM oleic acid. inhibition, % at 12.5 µM. 230,000 compounds, 0.66% hits;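 active = pattern-corrected inhibition of lipid staining of at least 50% with the nuclear-stain viability signal not falling by more than 50%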;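 note: 0% = DMSO wells and 100% = triacsin C control wells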
MIN6 prolif-1: induces beta-cell replication in MIN6 cells. MIN6 cells proliferation, ATPlite luminescence, 48 h; cells starved in 0.2% serum; 100% = growth in 10% serum. proliferation, % at 10 µM. 330,000 compounds, 0.29% hits. AID 2380;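 active = compounds whose signal lies at least 3.5 SD above the mean of all wells on their plate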;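 note: 0% = DMSO-treated cells in low-serum medium and 100% = 10% serum control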
MIN6 prolif-2: confirmation of inducers of beta-cell replication in MIN6 cells; shares compounds with MIN6 prolif-1; MIN6 beta-cell proliferation, ATPlite luminescence, 48 h; cells kept in 0.2% serum; scaled between 0.2% and 10% serum; proliferation increase, % at 50 µM; 920 tested, under 10 active; AID 463095;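 active = proliferation increase above 40% at any of the four tested concentrations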
Active calls of the source: *; . = no result given; ! = not active in a repeat.

SMILES	hiPSC survival	H9c2 TAG inh	MIN6 prolif-1	MIN6 prolif-2
CCN(CC(=O)Nc1ccccc1C(F)(F)F)CC(=O)c1[nH]c(C)c(C(C)=O)c1C	-1	-4	.	.
COc1ccc(NC(=O)CS(=O)c2ccc(F)cc2)cc1 (stereo unspecified)	0	-3	12*	-1
COc1ccc(NC(=O)c2cc3c([nH]c4ccccc43)c(C)n2)cc1	-2	.	1	.
COC1CCCN(Cc2nc(Cc3ccccc3F)no2)C1 (stereo unspecified)	-1	1	-4	.
CC1(C(=O)NS(=O)(=O)Cc2cccc(Cl)c2)CCN1C(=O)C1CCCCC1 (stereo unspecified)	-2	-3	.	.
CCN(CC)C(=O)C1=C(C)N(Cc2ccc(F)cc2)C(=O)C(CC(=O)NCC2CCCCC2)C1 (stereo unspecified)	1	7	.	.
COCCCn1c(C(=O)NC2CCCCC2C)cc2c(=O)n3cccc(C)c3nc21 (stereo unspecified)	0	.	4.9*	-6
CC(C)n1c(N2CCN(C(=O)NCc3ccccc3)CC2)nc2ccccc21	-1	-7	8.4*	-3
CC(C)C[C@H]1CNC(=O)C(=O)N1CC1CCN(CC2CCC(C)CC2)CC1 (stereo partly specified)	0	.	.	.
CSc1nc(N)nc(SC2C=CCCC2)c1C#N (stereo unspecified)	-1	.	5.9*	9
COc1ccc([C@H]2CC(=O)C[C@@H](CCn3cc(C(C)C)nn3)O2)cc1	-1	.	.	.
COc1ccc(S(=O)(=O)Nc2ccc3c(c2)C(=O)N([C@H](C)CO)C[C@H](C)[C@@H](CN(C)C(=O)Nc2ccc(C(F)(F)F)cc2)OCCCC[C@H](C)O3)cc1	-4	-4	.	.
COC(=O)c1ccccc1NC(=O)CSc1ccc(C)cc1	2	-111	7.3*	-6
Cc1ccc(NC(=O)CCC(=O)N/N=C/c2coc3ccc(F)cc3c2=O)cc1	0	-10	11*	-6
O=C(N/N=C/c1ccncc1)c1nc(-c2ccccc2)n2c1CCCCC2	4	-6	8.3*	2
Cc1cc(OC(=O)Nc2ccccc2)ccc1Cl	0	6	.	.
O=C(CN1CCC(Cc2ccccc2)CC1)N1CCc2ccccc2C1	0	-1	9.0*	-5
COc1cccc(-c2cc(NC=O)c3ncc(-c4ccc(OC)c(OC)c4)n3c2)c1	3	-1	.	.
COc1cc(OC)c2c(-c3ccccc3)cc(=O)oc2c1C(CC(=O)N1CCCC1)c1ccc2c(c1)OCO2 (stereo unspecified)	-1	7	-8	.
O=C(CC1CC1)Nc1ccc2c(c1)[C@H]1C[C@H](CC(=O)N3CCc4ccccc4C3)O[C@@H](CO)[C@H]1O2	0	-6	.	.
Nc1ncnc2c1ncn2[C@H]1C[C@H](O)[C@@H](COP(=O)(O)O)O1	-1	4	13*	0
CCC1=Nc2cc(C(=O)NCCN3CCCC3)ccc2Sc2ccccc21	1	.	-2	.
COC(=O)N1CCCCC1c1cc(C(=O)Nc2cccc3c2CCCC3)no1 (stereo unspecified)	-3	4	.	.
CCOC(=O)C1CCCCN1Cc1ccc(OC)c(OC)c1 (stereo unspecified)	0	0	8.0*	2
Cc1ccc(-n2cnc3c(=O)[nH]cnc32)cc1[N+](=O)[O-]	-3	9	.	.
SMILES	hiPSC survival	H9c2 TAG inh	MIN6 prolif-1	MIN6 prolif-2
COc1ccc(/C=N/NC(=O)CCn2cnc(-c3ccccc3)c2-c2ccccc2)cc1	-3	40	-5	.
COc1cc(NC(=O)c2ccc(-c3cn[nH]c3)c3ccoc23)cc(OC)c1OC	2	32	.	.
CCN1C(=O)[C@H]2[C@@H](c3ccc(-c4cccc(Cl)c4)cc3)N[C@@](CC(C)C)(C(=O)OC)[C@H]2C1=O	1	29	-6	.
CCCCCC(=O)N1C[C@@H](n2cc(C3CC3)nn2)[C@H](O)C[C@@H]1c1ccc(Cl)cc1	2	7	.	.
CCc1nc2c(OCC(=O)c3ccc(F)cc3)cccn2c1N(C)C(=O)c1cccs1	1	6	.	.
CSc1ncccc1C(=O)N1CCCC(N2CCN(c3ccccc3C)CC2)C1 (stereo unspecified)	-2	8	.	.
O=C1Nc2ccccc2N(C(=O)c2ccc(-c3ccccc3)cc2)C1c1nc2ccccc2[nH]1 (stereo unspecified)	-2	.	.	.
COC(=O)c1ccccc1NC(=O)CSc1ccccc1	1	-17	0	.
COC(=O)c1nn(-c2ccccc2)c(Sc2ccc(OC)cc2)c1/C=N/O	9	.	6.5*	-4
O=C(NCc1ccco1)C1CC(=O)N(c2ccc(O)cc2)C1 (stereo unspecified)	5	-9	4.7*	-1
Cc1ccc(CNC(=O)CCNC(=O)N2CCn3c2nc2ccccc23)cc1	0	.	14*	-2
CCn1nc(NC(=O)c2ccco2)c2cc3ccccc3nc21	4	.	2	.
CC(C)Oc1cccc(NC(=O)C2(C)CCN2C(C)C)c1 (stereo unspecified)	1	-6	.	.
COC(=O)C[C@H]1C[C@H]2c3cc(NS(=O)(=O)c4cccc(OC)c4)ccc3O[C@H]2[C@@H](CO)O1	0	-2	.	.
O=C(OCc1cn([C@H]2C[C@H](c3ccc(Cl)cc3)N(CC3CCCCC3)C[C@@H]2O)nn1)c1ccccc1	-1	-14	.	.
COC(=O)[C@]12CCCCC=C1N(CCC1=CCCCC1)C(=O)[C@H](CC(=O)N1CCCCC1)C2	1	.	.	.
CC(C)(C)N(NC(=O)OCc1ccccc1)C(=O)c1ccccc1Cl	-3	.	0.0*	-4
CN(C)S(=O)(=O)N1CCN(c2ccc([N+](=O)[O-])c(NC3CC3)c2)CC1	1	-2	6	.
O=C(NC1CCN(Cc2ccccc2)CC1)c1ccccc1	2	.	8.2*	-1
CCn1c(C)cc(C(=O)CSc2nnc(C3CC3)n2C2CC2)c1C	-2	-5	.	.
Cc1ccc2c(c1)c1ccc3c(c1n2C)C(=O)C=CC3=O	14	.	-5	.
Cn1c(=O)c2cc(NC(=O)Cc3ccccc3F)ccc2n1-c1ccc(C(C)(C)C)cc1	-4	22	.	.
Cc1cc(C)c2nc(SCC(=O)Nc3ccccc3N3CCOCC3)c(C#N)cc2c1	-2	3	-5	.
CC(=O)N1c2ccc(S(=O)(=O)N3CCCC3)cc2CC1C(=O)NC(C)C (stereo unspecified)	0	.	13*	1
COc1ccccc1CN1CCNC(=O)C1CC(=O)N(C)C1CCOCC1 (stereo unspecified)	-1	-3	.	.
SMILES	hiPSC survival	H9c2 TAG inh	MIN6 prolif-1	MIN6 prolif-2
COc1ccc(-c2nc3c(c(SCC(=O)N4CCOCC4)n2)COC(C)(C)C3)cc1	-2	.	-3	.
C[C@@H]1CN([C@H](C)CO)C(=O)c2cc(-c3ccc(C(=O)N(C)C)cc3)cnc2O[C@@H]1CN(C)C(=O)c1cccnc1	0	5	.	.
CC(=O)C1=C(O)C(=O)N(Cc2ccccc2)C1c1ccc(N(C)C)cc1 (stereo unspecified)	-1	.	6.1*	0
COc1ccc(/C=C2\CCC(C3CCCC3)C2=O)cc1 (stereo unspecified)	1	.	-3	.
COc1ncccc1-c1ccc2nncn2c1	6	-10	.	.
COc1ccc(CCNC(=O)[C@H](C)N2C(=O)N3CCc4c([nH]c5ccccc45)[C@@]3(C)C2=O)cc1OC	-2	.	-3	.
Cc1cc(NC(=O)c2c(-c3c(Cl)cccc3Cl)noc2C)n(C)n1	0	0	6.8*	2
CC(C)NC(=O)C1(C)CCN1Cc1ccc(Cl)cc1 (stereo unspecified)	0	8	.	.
Cc1no[n+]([O-])c1COc1ccccc1/C=N/n1nnnc1N	-1	-6	-1	.
COCCOc1ccc(C(F)(F)F)cc1NC(=O)c1ccccc1F	0	.	6.7*	0
COc1ccc(/C=N/NC(=O)c2cnccn2)cc1O	-1	.	0.0*	0
C[C@H](CO)N1C[C@H](C)[C@@H](CN(C)S(=O)(=O)c2cn(C)cn2)Oc2ncc(Br)cc2C1=O	6	-3	.	.

Source: PubChem BioAssay (Sanford-Burnham Center for Chemical Genomics)
